# Reference: ChEMBL document CHEMBL3988442, “University of Dundee, Small-Polar-MMV Screening Library” (2021)
# Screen size: about 69,000 compounds; about 1,000 (1.4%) showed an effect of 50% or more. The full list was thinned out, with strong results kept by preference.
# Test system: Leishmania donovani
# Assay: Leishmania intramacrophage assay
# Format: functional, organism-based
# Parameters: scale not given: in the data most compounds retested in dose-response had high values
structure (smiles),measurement,setting,value
CCNC(=O)CN1CCN(Cc2nc3c(F)cccc3n2CC)CC1,Percent Effect,30 µM,25.75%
Cn1cc(CCCN2CCN(Cc3cccc(O)c3)CC2)cn1,Percent Effect,"30.3 µM, […]",7.791%
Cc1nc(C)c(C)c(NCc2cnn3cccnc23)n1,Percent Effect,"30.3 µM, […]",15.17%
Cc1ccc(O)c(CNc2cccc(CN3CCSCC3)c2)n1,Percent Effect,"30.3 µM, […]",6.923%
Cc1nc(CN2C(=O)CCC23CCN(Cc2cccn2C)CC3)cs1.O=C(O)C(F)(F)F.O=C(O)C(F)(F)F,Percent Effect,"30.3 µM, […]",2.496%
N#CCCN(CC1CCOC1)Cn1ccc(-c2ccccc2)n1 (stereo not given),Percent Effect,"30.3 µM, […]",16.63%
CC(C)c1n[nH]c(C(=O)Nc2ccncc2)c1Br,Percent Effect,"30 µM, 30.03 µM",62.71%
CC(C)c1n[nH]c(C(=O)NC(C)c2ccncc2)c1Br (stereo not given),Percent Effect,30 µM,13.54%
COc1ccncc1NC(=O)c1[nH]nc(C(C)C)c1Br,Percent Effect,"30.3 µM, […]",16.78%
NC1CCCCN(Cc2cc(-c3ccccc3OC(F)(F)F)no2)C1 (stereo not given),Percent Effect,"30.3 µM, […]",99.07%
OC1COCCN(Cc2cc(-c3ccccc3OC(F)(F)F)no2)C1 (stereo not given),Percent Effect,"30.3 µM, […]",-21.47%
N[C@@H]1CCN(Cc2cc(-c3ccccc3OC(F)(F)F)no2)C[C@H]1O,Percent Effect,"30.3 µM, […]",12.53%
COc1ccc(C)cc1CN1CCC(c2cc3ncccc3cn2)CC1.Cl,Percent Effect,"30.3 µM, […]",41.3%
CS(=O)(=O)N1CCC(C(=O)Nc2nnc(C(F)(F)F)[nH]2)CC1,Percent Effect,"30.3 µM, […]",1.048%
COC[C@@H]1CCCN1C(=O)c1cc(-c2ccc(OC)cc2)n[nH]1,Percent Effect,"30.3 µM, […]",15.18%
CN1CCC(N(Cc2ccco2)S(=O)(=O)c2cc(Br)ccc2Br)CC1,Percent Effect,"30.3 µM, […]",95.6%
O=c1cc(CN(Cc2ccco2)C2CC2)nc2ccc(Br)cn12,Percent Effect,"30.3 µM, […]",12.01%
CN(Cc1nnc2n1CCC2)S(=O)(=O)c1cc(Br)ccc1Br,Percent Effect,"30.3 µM, […]",22.5%
Cc1nnc(CN(C)S(=O)(=O)c2ccc(Br)cc2Cl)n1C,Percent Effect,"30.3 µM, […]",25.06%
CN1CCC(N(Cc2ccco2)S(=O)(=O)c2ccc(Cl)cc2)CC1,Percent Effect,"30.3 µM, […]",24.1%
CN1CCC(N(Cc2ccco2)S(=O)(=O)c2ccc(Br)cc2Cl)CC1,Percent Effect,"30.3 µM, […]",87.02%
Cc1ccc(NCCCNC(=O)C2CCCN(Cc3ccco3)C2)nc1 (stereo not given),Percent Effect,"30.3 µM, […]",-17.24%
Cc1nc(CN(C)c2nccc(C(F)(F)F)n2)cs1,Percent Effect,"30.3 µM, […]",5.886%
Cc1cnn(CCNc2nc(C)cc(N(C)C)n2)c1,Percent Effect,"30.3 µM, […]",-24.91%
COCCN1CCC(NC(=O)C/C=C/c2ccc(C(C)C)cc2)CC1,Percent Effect,"30.3 µM, […]",51.69%
CC(C)c1ccc(/C=C/CC(=O)NC2CCN(C(N)=O)CC2)cc1,Percent Effect,"30.3 µM, […]",-5.908%
CC(C)c1ccc(/C=C/CC(=O)NC2CCN(C(N)=O)C2)cc1 (stereo not given),Percent Effect,"30.3 µM, […]",6.492%
O=C(CC1CC1)N1CCN(Cc2ccncc2)c2ncccc2C1.O=C(O)C(F)(F)F.O=C(O)C(F)(F)F,Percent Effect,"30.3 µM, […]",-1.398%
CCc1cc(C(=O)N2CCC3(CCCN(CC4CC4)C3=O)C2)cs1 (stereo not given),Percent Effect,"30.3 µM, […]",12.28%
NC(=O)C1CN(Cc2c(O)ccc3oc4c(c23)CCCC4)CCO1 (stereo not given),Percent Effect,"30.3 µM, […]",24.24%
Oc1ccc2oc3c(c2c1CN1CCOCC1)CCCC3,Percent Effect,"30.3 µM, […]",27.1%
O=C1NCCCc2c1oc1ccc(O)c(CN3CCOCC3)c21,Percent Effect,"30.3 µM, […]",56.93%
Cc1nc(CNCC2CN(C)CCO2)cs1 (stereo not given),Percent Effect,"30 µM, 30.03 µM",33.12%
CN1CCOC(CNCc2csc(C3CCCC3)n2)C1 (stereo not given),Percent Effect,30 µM,13.96%
CN1CCOC(CNCc2csc(C3CCCCC3)n2)C1 (stereo not given),Percent Effect,30 µM,56.43%
COc1ccc(CN2C[C@@H]3CC[C@H](C2)N(Cc2snnc2C)C3)cc1,Percent Effect,"30.3 µM, […]",-20.42%
CN(C)S(=O)(=O)NCC1(c2ccccc2Br)CC1,Percent Effect,"30.3 µM, […]",-4.461%
CS(=O)(=O)NCC1(c2ccccc2Br)CC1,Percent Effect,"30.3 µM, […]",-0.01271%
NS(=O)(=O)NCC1(c2ccccc2Br)CC1,Percent Effect,"30.3 µM, […]",94.29%
CC(C)(O)c1cc(CC2(NCc3ccccc3Cl)COC2)no1,Percent Effect,"30.3 µM, […]",25.25%
CC(C)n1cnnc1CCNCc1cn(CCC(N)=O)c2ccccc12,Percent Effect,"30.3 µM, […]",32.43%
CC(NCc1cn(CCC(N)=O)c2ccccc12)c1nncn1C (stereo not given),Percent Effect,"30.3 µM, […]",-7.777%
Cc1ccc(C(C)NCc2cn(CCC(N)=O)c3ccccc23)cc1C (stereo not given),Percent Effect,"30.3 µM, […]",88.97%
O=C(Cn1c(=O)nc2n1C(=O)N(c1ccccc1)C2)NC1CCCCC1,Percent Effect,"30.3 µM, […]",-29.26%
COc1ccccc1CN1C(=O)O[C@@H]2CN(Cc3cccc(C)n3)C[C@@H]21,Percent Effect,"30.3 µM, […]",-18.87%
CC(C)c1nnc2n1CC(CNCc1nc3ccccc3s1)CC2 (stereo not given),Percent Effect,"30.3 µM, […]",-6.919%
O=C(Nc1c(N2CCCC2)cccc1N1CCCC1)c1ccccn1,Percent Effect,"30.3 µM, […]",56.83%
O=C(Nc1c(N2CCCC2)cccc1N1CCCC1)c1cnsn1,Percent Effect,"30.3 µM, […]",-91.54%
O=C(Nc1c(N2CCCC2)cccc1N1CCCC1)c1cnccn1,Percent Effect,"30.3 µM, […]",2.563%
N#Cc1ccccc1CN1C[C@@H]2CC[C@H](C1)N(CC1CC1)C2=O,Percent Effect,"30 µM, 30.03 µM",6.562%
